“And” between values parts separate entries of the source, which are not always exact repeats. Identical values can stand only once. Records with an inconclusive call do not appear. A structure can be active in one record and inactive in another. The source made the active and inactive calls. Unless noted, calls follow the shape of the dose curve; as a rule, active = well fitted curve in the direction sought with a large enough effect in the repeat runs; inconclusive = weak or mixed curves; inactive = no such curve, though single readings can be large; an effect the other way counts as inactive or inconclusive.
Key:
[1] = target: Thyrotropin receptor (Homo sapiens) (UniProt P16473); assay: qHTS assay to identify small molecule agonists of the thyroid stimulating hormone receptor (TSHR) signaling pathway (AID 1224843; calls by dose curve; also: nearly all actives have a fitted effect of over 45% in size; also: potency is read from the fitted curve at half-maximal effect)
Outline: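 TSHR-expressing HEK293 cells (800 per well) were exposed to compounds for 30 min at room temperature. cAMP was then detected by HTRF competition with cAMP-d2 and anti-cAMP cryptate, read after 1 h at room temperature. Fifteen concentrations, triplicate.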

[2] = qHTS assay to identify small molecule agonists of the hypoxia (HIF-1) signaling pathway - cell viability counter screen (AID 1224844; calls by dose curve; also: nearly all actives have a fitted effect of over 50% in size)
Outline: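 Tox21 10K compounds were added to HRE-bla ME-180 cells (0.5% dialyzed FBS) and incubated 17 hrs at 37C; ATP-based CellTiter-Glo luminescence then reported cell viability in the same wells.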

[3] = qHTS assay to identify small molecule agonists of H2AX (AID 1224845; active = well fitted activation curve with a large enough effect in the signal ratio in the repeat runs, not every such curve was filed as active; the % refers to the signal ratio)
Outline: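 Wild-type CHO-K1 cells plated overnight, then exposed 3 hr at 37C to compounds at 15 concentrations (0.76% DMSO). Lysed, then HTRF anti-pH2AX(S139)-cryptate/anti-H2AX-d2 detection after 24 hr at room temperature; emissions 665 and 620 nm.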

[4] = qHTS assay to identify small molecule agonists of the hypoxia (HIF-1) signaling pathway (AID 1224846; active = well fitted activation curve with a large enough effect in the signal ratio in the repeat runs, not every such curve was filed as active; the % refers to the signal ratio)
Outline: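 Steps: seed ME-180 HRE-bla cells (2,000/well, 0.5% dialyzed FBS); incubate 5 hrs at 37C; pin-transfer compounds or DMSO; incubate 17 hrs; add LiveBLAzer B/G substrate CCF4-AM; measure reporter activation by FRET.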

[5] = qHTS assay to identify small molecule agonists of H2AX - cell viability counter screen (AID 1224847; calls by dose curve; also: top concentration of the series differs between compounds; nearly all actives have a fitted effect of over 30% in size)
Outline: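 For this counter screen, overnight-attached CHO-K1 cells received test compounds (15 concentrations, 0.76% DMSO final); 3 hr later at 37C, CellTiter-Glo reagent was added and luminescence recorded after 30 min at room temperature.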

[6] = qHTS assay to identify small molecule antagonists of the estrogen related receptor (ERR) signaling pathway from Tox21 library (AID 1224848); also: nearly all actives have a fitted effect of over 50% in size; also: potency is read from the fitted curve at half-maximal effect
Outline: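 Cells: ERR line, 2,000/well; 6 h preincubation 37 C/5% CO2. Cpd in DMSO via pin tool; 18 h, 37 C. ONE-Glo, 30 min RT, luminescence.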

[7] = qHTS assay to identify small molecule agonists of the estrogen related receptor (ERR) signaling pathway from Tox21 library (AID 1224849; calls by dose curve; also: nearly all actives have a fitted effect of over 15% in size); conditions: ERR reporter cell line, ONE-Glo luciferase, 18 h; at 92.4 µM (top of the series)
Outline: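 Agonist signal is luciferase luminescence from an ERR reporter cell line treated 18 h at 37 C with DMSO-dissolved compounds, read 30 min after ONE-Glo addition at room temperature.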

[8] = qHTS RealTime-Glo MT Cell Viability Assay in HepG2 cells - 24 hour (AID 1224867); also: nearly all actives have a fitted effect of over 50% in size
Outline: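 Cell number in HepG2 cultures estimated from NanoLuc luminescence generated by metabolic reduction of a prosubstrate by living cells. The homogeneous, nonlytic format allowed repeated reads at 0, 8, 16, 24, 32 and 40 h of compound exposure.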

[9] = qHTS RealTime-Glo MT Cell Viability Assay in HEK293 cells - 32 hour (AID 1224868); also: nearly all actives have a fitted effect of over 50% in size; also: potency is read from the fitted curve at half-maximal effect
Outline: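 Homogeneous bioluminescent viability format in HEK293 cells (600 cells/well). Following 5 h at 37 C/5% CO2, 23 nL compound was pintooled; the signal was measured repeatedly during 40 h incubation.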

[10] = A CellTox Green Cytotoxicity Assay to monitor cytotoxicity in HEK293 cells - 0 hour (AID 1224869); also: nearly all actives have a fitted effect of over 50% in size; also: potency is read from the fitted curve at half-maximal effect
Outline: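 Cytotoxicity was tracked continuously in HEK293 cells by a DNA-binding dye excluded from viable cells. Compounds were transferred in DMSO 5 h after seeding; fluorescence was recorded at intervals up to 40 h.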
% is scaled to controls: 0 for no effect and ±100 for the full control effect.

Sequence of Thyrotropin receptor (Homo sapiens) (P16473 whole entry, looked up): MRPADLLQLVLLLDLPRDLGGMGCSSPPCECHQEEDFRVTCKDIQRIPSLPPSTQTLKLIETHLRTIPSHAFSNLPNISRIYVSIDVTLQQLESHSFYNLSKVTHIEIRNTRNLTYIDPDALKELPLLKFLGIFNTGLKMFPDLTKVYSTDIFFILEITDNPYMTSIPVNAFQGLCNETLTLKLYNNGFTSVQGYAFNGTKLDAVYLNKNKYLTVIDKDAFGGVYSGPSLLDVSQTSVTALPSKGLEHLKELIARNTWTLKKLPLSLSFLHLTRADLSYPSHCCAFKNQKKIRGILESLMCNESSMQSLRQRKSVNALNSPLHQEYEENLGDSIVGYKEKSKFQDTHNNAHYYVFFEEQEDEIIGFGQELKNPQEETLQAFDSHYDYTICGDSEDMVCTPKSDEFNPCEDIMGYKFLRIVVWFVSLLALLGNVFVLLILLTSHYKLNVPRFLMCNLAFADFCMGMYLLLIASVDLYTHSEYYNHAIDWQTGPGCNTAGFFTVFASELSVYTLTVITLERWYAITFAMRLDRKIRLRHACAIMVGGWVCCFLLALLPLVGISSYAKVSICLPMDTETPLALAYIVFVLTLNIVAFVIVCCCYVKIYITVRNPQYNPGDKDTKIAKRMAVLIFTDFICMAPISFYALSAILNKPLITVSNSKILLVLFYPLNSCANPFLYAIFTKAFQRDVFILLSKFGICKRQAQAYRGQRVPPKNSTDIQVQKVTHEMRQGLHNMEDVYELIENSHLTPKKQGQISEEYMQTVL

O=[N+]([O-])c1cccc(Cl)c1
inactive: Potency [2] | Potency [3] | outcome [4] | Potency [5] | Potency [6] | activity change, positive = activation [7] 8.37% and -4.75% | Potency [8] | Potency [9] | Potency [10]
6.74 µM (active) and inactive: Potency [1]

C=C(C)C(=O)OCCC[Si](OC)(OC)OC
inactive: Potency [1] | Potency [2] | Potency [3] | outcome [4] | Potency [5] | Potency [8] | Potency [9] | Potency [10]

CCCCC(CC)COC(=O)CCCCCCCC(=O)OCC(CC)CCCC (centres undefined)
inactive: Potency [1] | Potency [2] | Potency [3] | outcome [4] | Potency [5] | activity change, positive = activation [7] -81.2% and -2.38% | Potency [8]
54.9 µM (active) and inactive: Potency [10]
7.7 µM (active) and inactive: Potency [6]
6.17 µM (active) and inactive: Potency [9]

CC1COc2ccccc2N1C(=O)C(Cl)Cl (centres undefined)
inactive: Potency [1] | Potency [2] | Potency [3] | outcome [4] | Potency [5] | Potency [8] | Potency [9] | Potency [10]

CCCCC(CC)COC(=O)/C=C\C(=O)OCC(CC)CCCC (centres undefined)
inactive: Potency [1] | Potency [2] | Potency [3] | outcome [4] | Potency [5] | Potency [6] | Potency [8] | Potency [9] | Potency [10]

CC(=O)CCc1ccccc1
inactive: Potency [1] | Potency [2] | Potency [3] | outcome [4] | Potency [5] | Potency [6] | activity change, positive = activation [7] 1.01% and -0.812% | Potency [8] | Potency [9] | Potency [10]

CC1(C)CC(N=C=O)CC(C)(CN=C=O)C1 (centres undefined)
inactive: Potency [1] | Potency [2] | Potency [3] | outcome [4] | Potency [5] | Potency [8] | Potency [9] | Potency [10]

CC1=CC[C@H]2C[C@@H]1C2(C)C
inactive: Potency [1] | Potency [2] | Potency [3] | outcome [4] | Potency [5] | Potency [8] | Potency [9] | Potency [10]

CCCCC(CC)COC(C)=O (centres undefined)
inactive: Potency [1] | Potency [2] | Potency [3] | outcome [4] | Potency [5] | Potency [6] | Potency [8] | Potency [9] | Potency [10]

CC(C)Cc1ccccc1
inactive: Potency [1] | Potency [2] | Potency [3] | outcome [4] | Potency [5] | Potency [8] | Potency [9] | Potency [10]

Cc1cc(O)cc(C)c1Cl
inactive: Potency [1] | Potency [2] | Potency [3] | outcome [4] | Potency [5] | Potency [8] | Potency [9] | Potency [10]

NS(=O)(=O)c1cc2c(cc1Cl)NC=NS2(=O)=O
inactive: Potency [1] | Potency [2] | Potency [3] | outcome [4] | Potency [5] | Potency [8] | Potency [9] | Potency [10]
